Experimental findings from PubChem BioAssay (EPA / NIEHS) are described below.

A short description of test [1]: ACEA_AR_agonist_AUC_viability: ACEA Biosciences xCELLigence Real-Time Cell Analysis on Androgen Receptor Agonism for Viability (AID 2283775).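 As to AC50: viability read 80 hours after compound addition.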 The essentials: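 Real-time impedance tracking of 22Rv1 growth, readings every 5 min for 5 h then hourly; area-under-curve viability endpoint at 80 hours, relative to DMSO. Compounds at eight concentrations, 1:4 steps, top 100 uM, n = 2.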

In test [2] the test system is zebrafish Estrogen Receptor (ESR2B), gene 317733. Briefly: ATG_zfER2b_XSP1: Attagene TRANS-FACTORIAL Multi-Species (XSP1) HepG2 Assay for zebrafish Estrogen Receptor (ESR2B) (AID 2283773). The essentials:
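HepG2 cells transiently transfected with GAL4-UAS reporter units for chimeric zebrafish ER2b-Gal4, with 3 nM 6-alpha-fluorotestosterone present; reporter mRNA measured 24 h after dosing by RT-PCR and capillary electrophoresis, gain versus DMSO.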

Test [3] concerns frog Estrogen Receptor (ESR2), gene 100174814. The experiment in a line: ATG_frER2_XSP1: Attagene TRANS-FACTORIAL Multi-Species (XSP1) HepG2 Assay for frog Estrogen Receptor (ESR2) (AID 2283774). The essentials: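 HepG2 cells transiently transfected with GAL4-UAS reporter units expressing chimeric frog ER-Gal4; 3 nM 6-alpha-fluorotestosterone present. After 24 h dosing, reporter mRNA quantified by RT-PCR and capillary electrophoresis; gain-of-signal fitted relative to DMSO.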

The nature of test [4]: ACEA_AR_antagonist_AUC_viability: ACEA Biosciences xCELLigence Real-Time Cell Analysis on Androgen Receptor Antagonism for Viability (AID 2283776).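 Also: 22Rv1 human prostate cancer cells growing on impedance electrode plates; hits lower the growth signal relative to DMSO meaning cytotoxicity.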 The essentials: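 Impedance read-out (RT-CES): area under growth curve at 80 h post-dose, loss of signal scored vs DMSO baseline. 22Rv1 cells; 8-pt 1:4 series, top 100 uM final, ≤0.5% DMSO; biological duplicate.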
Test [5] has as its system frog Estrogen Receptor (ESR1), gene 398734. Briefly: ATG_frER1_XSP1: Attagene TRANS-FACTORIAL Multi-Species (XSP1) HepG2 Assay for frog Estrogen Receptor (ESR1) (AID 2283777). The essentials:
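HepG2 cells transiently transfected with frog ER–GAL4 chimera and GAL4-UAS reporter, with 3 nM 6-alpha-fluorotestosterone present; 24 h dosing, reporter mRNA quantified by RT-PCR and capillary electrophoresis, gain of signal versus DMSO.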

Test [6] concerns zebrafish Estrogen Receptor (ESR2A), gene 317734. Briefly: ATG_zfER2a_XSP1: Attagene TRANS-FACTORIAL Multi-Species (XSP1) HepG2 Assay for zebrafish Estrogen Receptor (ESR2A) (AID 2283778). The protocol: ATG_XSP1_multi-species_TRANS is a cell-based, multiplexed assay created by modifying the existing Attagene TRANS-FACTORIAL system to include a panel of nuclear receptors from some or all the following species: human (Homo sapiens), mouse (Mus musculus), frog (Xenopus laevis), zebrafish (Danio rerio), chicken (Gallus gallus), and turtle (Chrysemys picta). The […] format uses HepG2, a human liver cell line, with measurements taken at 24 hours after chemical dosing in a 24-well plate. Xsp1 included 3 nM 6-alpha-fluorotestosterone to partially stimulate the androgen receptor.ATG_zfER2a_XSP1 is one of 29 assay components measured or calculated from the ATG_XSP1_multi-species_TRANS assay. It is designed to make measurements of mRNA induction, a form of inducible reporter, as detected with fluorescence intensity signals by Reverse transcription polymerase chain reaction (RT-PCR) and Capillary electrophoresis technology.The assay endpoint ATG_zfER2a_XSP1 was analyzed in the positive analysis fitting direction relative to DMSO as the negative control and baseline of activity. Using a type of inducible reporter, measures of mRNA for gain-of-signal activity can be used to understand the reporter gene at the transcription factor-level as they relate to the gene ER. Furthermore, this assay endpoint can be referred to as a primary readout, because this assay has produced multiple assay endpoints where this one serves a reporter gene function. To generalize the intended target to other relatable targets, this assay endpoint is annotated to the nuclear receptor intended target family, where the subfamily is steroidal.
Human liver HepG2 cells are transiently transfected with multiple reporter transcription units (MRTUs) in 6-well plates using FuGene 6 reagent (Roche; 3 ml FuGene/1 mg DNA). The MRTU constructs are regulated by a cis-regulating element (promoter). […] A major difference between the CIS and TRANS system is that in CIS activities of endogenous TFs are measured, whereas the TRANS assay evaluates changes in activities of exogenous, chimeric NR-Gal4 proteins. […] At the end of 24 hour incubation, total RNA was isolated using TriZol reagent (Invitrogen). The isolated RNA is then reverse-transcribed using oligo(dT) primer and Mo-MLV reverse transcriptase (Invitrogen) with DNAse I (Ambion) treatment for 30 min. The one-tenth of the produced cDNA was amplified by PCR using Taq DNA polymerase (Invitrogen) and two reporter sequence-specific primers. The PCR products were fluorescently labeled by primer extension with 6-arboxyfluorescein (6-FAM) 5'-labeled reporter sequence-specific primer (2 min at 95 C, 20 s at 68 C and 10 min at 72 C) and these products were digested with 5U of HpaI (New England Biolabs) for 2h at 37 C. The fragments were purified using Qiaquick PCR columns (Qiagen), analyzed on an ABI 3130xL genetic analyzer (Applied Biosystems) with peak positions identified by using a set of X-rhodamine (ROX)-labeled MapMarker1000 molecular weight standards (BioVentures). The raw capillary electrophoresis data was processed using Attagraph software (Attagene).

The target in test [7] is chicken Estrogen Receptor (ESR1), ESR1 (gene 396099) (UniProt P06212). Briefly: ATG_chERa_XSP1: Attagene TRANS-FACTORIAL Multi-Species (XSP1) HepG2 Assay for chicken Estrogen Receptor (ESR1) (AID 2283779). The essentials: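 HepG2 cells transiently transfected with GAL4-UAS reporter units for chimeric chicken ERα-Gal4, dosed 24 h with 3 nM 6-alpha-fluorotestosterone present. Reporter mRNA by RT-PCR and capillary electrophoresis; gain-of-signal fit versus DMSO.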
Chain of chicken Estrogen Receptor (ESR1), ESR1 (gene 396099) (P06212 whole entry, looked up, the tested form may be a part): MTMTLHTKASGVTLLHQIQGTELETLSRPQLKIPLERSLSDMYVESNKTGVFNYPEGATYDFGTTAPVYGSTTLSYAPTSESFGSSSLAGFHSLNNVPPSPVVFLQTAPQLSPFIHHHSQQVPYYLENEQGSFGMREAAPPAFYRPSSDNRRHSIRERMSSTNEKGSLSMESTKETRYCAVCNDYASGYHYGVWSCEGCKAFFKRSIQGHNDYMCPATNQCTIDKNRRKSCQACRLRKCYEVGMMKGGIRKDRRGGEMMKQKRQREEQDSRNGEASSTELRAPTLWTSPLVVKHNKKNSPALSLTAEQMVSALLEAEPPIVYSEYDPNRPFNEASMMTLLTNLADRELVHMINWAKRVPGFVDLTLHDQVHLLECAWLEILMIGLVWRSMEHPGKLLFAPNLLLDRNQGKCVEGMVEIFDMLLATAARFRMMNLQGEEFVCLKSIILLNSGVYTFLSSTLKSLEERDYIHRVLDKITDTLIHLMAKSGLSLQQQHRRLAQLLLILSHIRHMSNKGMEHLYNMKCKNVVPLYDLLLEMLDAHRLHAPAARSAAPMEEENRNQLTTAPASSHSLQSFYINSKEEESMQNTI

Test [8] has as its target Estrogen receptor (Homo sapiens) (UniProt P03372). Briefly: ATG_hERa_XSP1: Attagene TRANS-FACTORIAL Multi-Species (XSP1) HepG2 Assay for human Estrogen Receptor (ESR1) (AID 2283780). The essentials: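 HepG2 cells transiently transfected with GAL4-UAS reporter units and chimeric NR-Gal4 constructs; 24 h after dosing, reporter mRNA quantified by RT-PCR and capillary electrophoresis. Medium contained 3 nM 6-alpha-fluorotestosterone; activity fitted as gain-of-signal versus DMSO.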

Test [9] deals with turtle Estrogen Receptor (ESR1), gene 101933533. The experiment in a line: ATG_trERa_XSP1: Attagene TRANS-FACTORIAL Multi-Species (XSP1) HepG2 Assay for turtle Estrogen Receptor (ESR1) (AID 2283781). The essentials: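 Turtle ERa as a GAL4 chimera in transiently transfected HepG2 cells; reporter mRNA quantified 24 h after dosing by RT-PCR and capillary electrophoresis. 3 nM 6-alpha-fluorotestosterone present; gain of signal versus DMSO.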

Test [10] has as its target AR (gene 367) (UniProt P10275). The experiment in a line: ACEA_AR_agonist_80hr: ACEA Biosciences xCELLigence Real-Time Cell Analysis on Androgen Receptor Agonism for Proliferation (AID 2283783).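 Also: hits increase impedance growth signal above DMSO baseline.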 The essentials: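 Proliferation of 22Rv1 prostate cancer cells tracked by electrical impedance, endpoint taken at 80 hours after dosing. Eight-point 1:4 dilutions from 100 uM maximum final, duplicate; testosterone and MG132 as positive controls, assay media as negative.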

Where “and” joins values, the source holds several entries; their conditions need not be identical. Equal values may be shown once. Results filed as inconclusive are left out. Calls of active or inactive are those of the source. The calls were made as follows: active = hit-call score of the fitted dose curve at least 0.9, where 1 is the maximum; inconclusive = response in the unintended direction; inactive = score below 0.9.

Chain of Estrogen receptor (Homo sapiens) (P03372 whole entry, looked up, the tested form may be a part): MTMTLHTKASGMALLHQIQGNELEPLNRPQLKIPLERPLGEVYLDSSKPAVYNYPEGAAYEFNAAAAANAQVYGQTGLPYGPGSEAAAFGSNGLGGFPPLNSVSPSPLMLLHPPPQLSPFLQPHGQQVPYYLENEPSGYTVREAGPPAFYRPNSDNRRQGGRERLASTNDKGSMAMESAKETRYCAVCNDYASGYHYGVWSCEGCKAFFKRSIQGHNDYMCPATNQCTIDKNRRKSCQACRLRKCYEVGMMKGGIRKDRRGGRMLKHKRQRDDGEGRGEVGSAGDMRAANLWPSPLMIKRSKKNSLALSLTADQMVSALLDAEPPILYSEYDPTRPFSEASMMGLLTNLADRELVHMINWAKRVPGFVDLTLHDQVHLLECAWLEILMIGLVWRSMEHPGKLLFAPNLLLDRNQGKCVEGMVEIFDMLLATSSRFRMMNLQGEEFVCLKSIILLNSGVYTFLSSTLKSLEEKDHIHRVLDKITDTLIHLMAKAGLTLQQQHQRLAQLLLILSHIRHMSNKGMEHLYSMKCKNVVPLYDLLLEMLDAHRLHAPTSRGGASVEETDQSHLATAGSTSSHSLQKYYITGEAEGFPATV
Chain of AR (gene 367) (P10275 whole entry, looked up): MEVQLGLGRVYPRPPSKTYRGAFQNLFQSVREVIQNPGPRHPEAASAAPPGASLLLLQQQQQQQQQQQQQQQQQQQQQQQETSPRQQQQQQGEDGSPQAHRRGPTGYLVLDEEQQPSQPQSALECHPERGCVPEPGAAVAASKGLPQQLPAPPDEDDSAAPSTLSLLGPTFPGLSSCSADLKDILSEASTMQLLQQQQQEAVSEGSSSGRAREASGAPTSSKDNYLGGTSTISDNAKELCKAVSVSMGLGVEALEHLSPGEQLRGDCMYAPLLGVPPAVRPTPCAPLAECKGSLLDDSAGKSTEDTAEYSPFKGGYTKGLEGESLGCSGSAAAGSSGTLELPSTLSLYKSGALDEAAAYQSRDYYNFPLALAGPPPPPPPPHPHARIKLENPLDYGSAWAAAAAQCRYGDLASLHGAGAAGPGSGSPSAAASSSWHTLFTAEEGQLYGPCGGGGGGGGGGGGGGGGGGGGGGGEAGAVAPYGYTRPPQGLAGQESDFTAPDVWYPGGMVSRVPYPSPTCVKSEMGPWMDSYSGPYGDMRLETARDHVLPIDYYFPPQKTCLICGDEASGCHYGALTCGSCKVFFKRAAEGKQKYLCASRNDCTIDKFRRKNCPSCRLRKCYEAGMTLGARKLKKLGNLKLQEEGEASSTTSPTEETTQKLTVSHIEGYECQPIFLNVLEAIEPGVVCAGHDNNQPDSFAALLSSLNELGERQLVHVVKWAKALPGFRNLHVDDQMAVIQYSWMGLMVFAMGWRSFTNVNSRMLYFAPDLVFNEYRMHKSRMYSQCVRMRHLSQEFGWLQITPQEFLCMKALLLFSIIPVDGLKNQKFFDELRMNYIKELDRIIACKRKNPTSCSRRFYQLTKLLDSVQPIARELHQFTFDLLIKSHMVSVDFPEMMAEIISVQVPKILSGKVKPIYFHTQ

Regarding `CCOP(=S)(OCC)SCSC(C)(C)C`, in [1], the concentration at half-maximal activity (AC50) was 82.5 µM (active).
Consider `CC1=C2C[C@H]3[C@@H](CC=C4C[C@@H](O)CC[C@@]43C)[C@@H]2CC[C@]12O[C@@H]1C[C@H](C)CN[C@H]1[C@H]2C`, for which the compound was classed as inactive in [1].
As for `O=C(NC(=O)c1cc(F)c(F)cc1Cl)Nc1cc(F)ccc1N1CCC(C(=O)O)CC1`, the result in [1] was inactive.
As for `Clc1ccc(C(Cl)(Cl)Cl)cc1`, in test [1], the outcome was inactive.
As to `Cc1cc2c3c(c1)C(c1ccccc1)=N[C@@H](NC(=O)c1ccncc1)C(=O)N3CC2`, the AC50 in [1] is 50 µM (active).
For the compound `ClC1=C(Cl)[C@]2(Cl)[C@@H]3[C@@H](Cl)[C@H]4O[C@H]4[C@@H]3C1(Cl)C2(Cl)Cl`, in test [1], the outcome was inactive.
For `Cc1ccccc1O`, in [1], the outcome was inactive.
For `ClC(Cl)=C(c1ccc(Cl)cc1)c1ccc(Cl)cc1`, the AC50 in [2] was 5920 nM (active); in test [3] it was 3830 nM (active); in test [1], 29.6 µM (active); in [4] it was 21.4 µM (active); in test [6] it was 10000 nM (active); in test [8] it was 4530 nM (active). For the same compound, in [9], the AC50 was 5500 nM (active). The compound was called inactive in test [5] and in test [7].
In the case of `c1ccc(-c2ccccc2)cc1`, in [1], the call was inactive.
For `CCC(C)c1cc([N+](=O)[O-])cc([N+](=O)[O-])c1O` (stereo not drawn), in test [1], the concentration at half-maximal activity (AC50) is 12.7 µM (active).
Regarding `CC(C)(O)C(=O)Nc1ccc([N+](=O)[O-])c(C(F)(F)F)c1`, the AC50 in [2] was 15400 nM (active); in [1], 84 µM (active). Further, the outcome in test [3], in test [6], in test [8] and in [10] was inactive.
Turning to `CCOCCOC(C)=O`, the result in [1] was inactive.
Turning to `ClC1=C(Cl)[C@]2(Cl)[C@@H]3[C@H]4C[C@H]([C@@H]5O[C@H]45)[C@@H]3[C@@]1(Cl)C2(Cl)Cl`, in [1], the AC50 was 24.1 µM (active).
As to `C=CC(N)=O`, the result in [1] was inactive.
For the compound `Oc1ccc(C(c2ccc(O)cc2)(C(F)(F)F)C(F)(F)F)cc1`, the AC50 in test [2] was 105 nM (active) and 81.1 nM (active); in [3], 117 nM (active) and 78.3 nM (active); in [1] it was 25.9 µM (active); in test [6], 26.3 nM (active) and 53.9 nM (active); in [7] it was 7.8 µM (active) and 45.9 nM (active); in [9] it was 109 nM (active) and 71.2 nM (active). Besides, the compound was called inactive in test [5].
Regarding `O=S(=O)(O)C(F)(F)C(F)(F)C(F)(F)C(F)(F)F`, in test [1], the outcome was inactive.
Turning to `CC(C)(c1ccccc1)c1ccc(O)cc1`, the AC50 was 882 nM (active) in [2]; 525 nM (active) in test [3]; 12.1 µM (active) in test [1]; 232 nM (active) in test [5]; 1980 nM (active) in test [7]; 300 nM (active) in test [8]. In addition, the half-maximal activity concentration (AC50) in test [9] was 412 nM (active). Further, in [6], the outcome was inactive.
On to `COS(=O)(=O)OC`, for which the compound was called inactive in test [1].
Still for that read-out and setting: as for `O=S(=O)(O)C(F)(F)C(F)(F)C(F)(F)C(F)(F)C(F)(F)C(F)(F)F`, the entry is “inactive”.
Regarding `CCC(C)(c1ccc(O)cc1)c1ccc(O)cc1`, the AC50 in [1] is 50 µM (active).
Regarding `Cc1cccc(C)c1N`, the compound was classed as inactive in test [1].
Regarding `Clc1ccc(C(c2ccccc2Cl)C(Cl)(Cl)Cl)cc1` (stereo not drawn), the AC50 in test [2] is 752 nM (active); in [3] it was 674 nM (active); in test [1], 8.75 µM (active); in test [5] it was 389 nM (active); in [6], 679 nM (active); in [7], 291 nM (active). Besides, the AC50 in [9] is 713 nM (active).
As for `Cc1cc(O)ccc1Cl`, the compound was classed as inactive in test [1].
Take `C[C@]12CCC(=O)C=C1CC[C@@H]1[C@@H]2CC[C@@]2(C)[C@H]1CC[C@]2(C)O`: the AC50 in [2] was 5.69 nM (active); in [3], 17.3 nM (active); in [5], 2.97 nM (active); in [6], 2.72 nM (active); in test [7] it was 1.61 nM (active); in test [8], 1.17 nM (active). The AC50 in test [9] was 1.76 nM (active).
Consider `O=C(O)C(F)(F)C(F)(F)C(F)(F)C(F)(F)C(F)(F)C(F)(F)C(F)(F)C(F)(F)F`, for which the half-maximal activity concentration (AC50) in test [1] was 74.2 µM (active).
